Assay [1] is described as follows: qHTS profiling of the MIPE4 collection as inhibitors of Plasmodium falciparum (DD2) proliferation (Rep 2) (AID 743346; call rule not given here). The settings on record: P. falciparum Dd2 in erythrocytes, SYBR Green DNA, 72 h; at 28.5 µM unless noted. In outline: (§1)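 Parasite DNA was quantified by SYBR Green I fluorescence (ex 485, em 535 nm) after overnight lysis in saponin/Triton buffer at room temperature. Cultures at 0.3% parasitemia and 2.5% hematocrit were first exposed to compound for 72 h at 37 C; signals were normalised to artemisinin (0.29 uM) and vehicle wells.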
A general note: In qHTS, concentration-response curves come from the screen itself.

Assay [2] in a line: qHTS profiling of the MIPE4 collection as inhibitors of Plasmodium falciparum (HB3) proliferation (AID 743347; call rule not given here;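 also: plate controls were DMSO vehicle wells for no effect and artemisinin wells for full effect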). The settings on record: P. falciparum HB3 in erythrocytes, SYBR Green DNA, 72 h; at 28.5 µM unless noted. The essentials: as §1
Assay [3] is described as follows: High-throughput drug toxicity screening in the BPDCN cell line Gen2.2 (AID 1224824; call rule not given here;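 also: cells exposed to compounds for 48 h before reading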). The settings on record: Gen2.2 BPDCN cells; at 45.8 µM (top of the series) unless noted. In outline: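 CellTiter-Glo luminescence read after 48 h compound exposure at 37 C defines viability; percent activity set with DMSO as 100% and bortezomib (9.2 uM final) as 0%. 500 exponentially growing cells per well, RPMI plus 10% FBS.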

Assay [4] can be described thus: High-throughput drug toxicity screening in the BPDCN cell line Cal-1 (AID 1224825; call rule not given here). The conditions noted are these: Cal-1 BPDCN cell viability, qHTS; at 45.8 µM (top of the series) unless noted. The essentials:
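Viability of the BPDCN line Cal-1 is measured as ATP-based luminescence (CellTiter-Glo) following 48 h incubation with compounds. Percent activity uses DMSO-treated wells as 100% and 9.2 uM bortezomib as 0%.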

Assay [5] is described as follows: qHTS assay for measurement of the activity of small molecule inhibitors on Zika virus induced Caspase-3 activity in human iPSC derived neural progenitor cells (hNPCs) (AID 1224857). Also: % of control where 0% means no effect; nearly all actives have a fitted effect of over 65% in size. In outline: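 Zika virus (2 FFU/cell) infection of human iPSC-derived NPCs, 6 h, following 1 h compound preincubation. Read-out: Caspase-Glo 3/7 luminescence.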
A short description of assay [6]: qHTS assay for measurement of the activity of small molecule inhibitors on Zika virus induced Caspase-3 activity in human astrocytoma cells (AID 1224859).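 Also: plate controls were ZIKV-infected untreated cells for no effect and uninfected cells for full effect.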 In outline: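 Caspase activation in ZIKV-infected SNB-19 cells (2 FFU/cell, 6 h) measured by Caspase-Glo 3/7 luminescence after 30 min RT; compound pre-incubated 1 h; normalised to uninfected and infected controls.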

Assay [7] in a line: qHTS Screen of the MIPE 4.0 Collection Against Ewings Sarcoma (RDES) (AID 1259252). Also: nearly all actives have a fitted effect of over 35% in size. Also: potency is read from the fitted curve at half-maximal effect. The essentials: (§2)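 Here, cells in 5% FBS RPMI were exposed for two days (48 h) to compound dilutions added four hours after plating. ATP-based CellTiter-Glo luminescence measured viability, normalized to vehicle and no-cell blanks.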
The nature of assay [8]: qHTS Screen of the MIPE 4.0 Collection Against Ewings Sarcoma (TC71) (AID 1259253). Also: nearly all actives have a fitted effect of over 40% in size. Also: potency is read from the fitted curve at half-maximal effect. The essentials:
as §2

Assay [9] in a line: qHTS Screen of the MIPE 4.0 Collection Against Ewings Sarcoma (EW8) (AID 1259255). Also: nearly all actives have a fitted effect of over 35% in size. Also: potency is read from the fitted curve at half-maximal effect.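 As to viability: 100% = DMSO-treated cells and 0% = medium-only wells without cells.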 In outline: as §2
Assay [10] can be described thus: qHTS Screen of the MIPE 4.0 Collection Against Ewings Sarcoma (TC32) (AID 1259256). Also: nearly all actives have a fitted effect of over 45% in size. Also: potency is read from the fitted curve at half-maximal effect. In outline: as §2
Assay [11] in a line: qHTS assay to identify small molecule inhibitors of chordoma cells - UCH-2 (AID 1259356). Also: % is scaled to controls: 0 for no effect and ±100 for the full control effect.
Assay [12] in a line: P-glycoprotein substrates identified in KB-8-5-11 adenocarcinoma cell line, qHTS therapeutic library screen (AID 1346987). Also: nearly all actives have a fitted effect of over 65% in size. Also: potency is read from the fitted curve at half-maximal effect. In outline: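 Luminescence from CellTiter-Glo, read 5 min after addition, quantified survival of KB-8-5-11 (P-gp-overexpressing) cells exposed to compounds for 72 h. AC50 was derived from concentration-response curves.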
Assay [13] in a line: P-glycoprotein substrates identified in KB-3-1 adenocarcinoma cell line, qHTS therapeutic library screen (AID 1346986). Also: nearly all actives have a fitted effect of over 60% in size. The conditions noted are these: KB-3-1 parental cells viability, CellTiter-Glo, 72 h; at 44.5 µM (top of the series). In outline: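 72 h cell-killing screen, 500 cells/well, CellTiter-Glo luminescence. Paired lines KB-3-1/KB-8-5-11; P-gp dependence checked by tariquidar co-treatment and HEK-293 MDR-19 versus empty-vector cells.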

The nature of assay [14]: Identifying Small Molecule Inhibitors of Pancreatic Cancer Stem Cells (SN12C, Adherent) (AID 1259358).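 Also: potency is read from the fitted curve at half-maximal effect; cell survival measured after 48 h of compound exposure.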 The essentials:
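Luminescent ATP readout (CellTiter-Glo) quantifies surviving cells after a 48 h drug incubation. Normalization uses DMSO wells as no inhibition and media-only wells as full inhibition; bortezomib served as positive control.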

A short description of assay [15]: Identifying Small Molecule Inhibitors of Pancreatic Cancer Stem Cells (SN12C, Spheroid) (AID 1259360). Also: potency is read from the fitted curve at half-maximal effect. The settings on record: Potency: SN12C spheroid viability. In outline: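 Spheroids grown 14 days in stem cell media on hydrogel-coated nonadherent plates; 2D lines seeded directly. Compounds added after 4 h attachment, 48 h at 37C, 5% CO2; CellTiter-Glo luminescence normalized to DMSO (no inhibition) and no-cell wells (full inhibition).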

Assay [16] can be described thus: Identifying Small Molecule Inhibitors of Pancreatic Cancer Stem Cells (Panc1, Adherent) (AID 1259362). Also: potency is read from the fitted curve at half-maximal effect. The conditions noted are these: viability. The essentials: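 Endpoint: ATP-based luminescence, 48 h drug exposure. Bortezomib at 9.2 uM final as full-kill control; DMSO vehicle as negative control; activity normalized between vehicle and cell-free wells.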
The nature of assay [17]: qHTS assay to identify small molecule inhibitors of chordoma cells - UCH-1 (AID 1259355). Also: % is scaled to controls: 0 for no effect and ±100 for the full control effect; nearly all actives have a fitted effect of over 55% in size. In outline: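 A 48hr growth-inhibition format: each drug tested at 15 concentrations together with added auranofin, camptothecin, doxorubicin, rubitecan and topotecan, with cell viability quantified as CellTiter-Glo luminescence.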

The results in this text go back to PubChem BioAssay (NCATS).

Several values for one entry are separate records, joined by “and”; a condition that tells them apart may be missing. Identical values can stand only once. Results filed as inconclusive are left out. Activity calls are given as the source filed them. Unless noted, calls follow the shape of the dose curve; as a rule, active = well fitted curve in the direction sought with a large enough effect; inconclusive = small, poorly fitted or top-dose-only effect, or another doubt; inactive = no such curve, though single readings can be large; an effect the other way counts as inactive or inconclusive.

Take `C#CCN[C@@H]1CCc2ccccc21`: in assay [1], the parasite growth, % of control (lower = inhibition) stood at 95.4%. The growth, % of control in assay [2] stood at 103%. Moreover, in assay [3], the cell viability, % of control (lower = more cytotoxic) is 153%. Moreover, in assay [4], the viability (% of control) stood at 57.2%. In addition, the Potency entry in assay [5], in assay [6], in assay [7], in assay [8], in assay [9] and in [10] was “inactive” throughout. Moreover, the Potency entry in [11] and in [12] was “inactive” throughout.
For `CCn1cc(C(=O)O)c(=O)c2cc(F)c(N3CCNCC3)cc21`, the cell viability, % of control (lower = more cytotoxic) in assay [3] came to 113%. In assay [4], the viability (% of control) was determined as 104%. Besides, the Potency entry in [5], in assay [6], in assay [7], in assay [8], in assay [9] and in assay [10] was “inactive” each time. Besides, the Potency result in assay [11] and in assay [12] was “inactive” in each case. Besides, the outcome in assay [13] was inactive.
With `CCOC(=O)c1ccc(OC(=O)CCCCCN=C(N)N)cc1`, the parasite growth, % of control (lower = inhibition) in assay [1] was 118%. In [2], this compound had a growth, % of control of 80.6%. The cell viability, % of control (lower = more cytotoxic) in [3] worked out at 186%. For the same compound, the viability (% of control) in assay [4] amounted to 106%. The Potency entry in assay [5], in assay [6], in [7], in assay [8], in [9] and in assay [10] was “inactive” throughout. For the same compound, the Potency entry in [11] and in [12] was “inactive” throughout.
On to `NC1(c2ccc(-c3nc4ccn5c(=O)[nH]nc5c4cc3-c3ccccc3)cc2)CCC1`, for which the parasite growth, % of control (lower = inhibition) in assay [1] came to 7.57%. Besides, the growth, % of control in assay [2] was determined as 8.07%. In assay [3], the cell viability, % of control (lower = more cytotoxic) was determined as 7.66%. In addition, the viability (% of control) in assay [4] was found to be 4.61%. Further, the Potency result in [5] and in assay [6] was “inactive” each time. The Potency was 23.5 µM (active) in [7]; 20.9 µM (active) in assay [8]; 4.69 µM (active) in assay [9]; 13.2 µM (active) in [10]; 26.4 µM (active) in assay [14]; 23.5 µM (active) in assay [15]. For the same compound, the figures for the Potency in assay [16] and in assay [12] were 20.9 µM (active) and 11.6 µM (active), respectively.
Take `CC(C)(C)C(=O)OCOP(=O)(COCCn1cnc2c(N)ncnc21)OCOC(=O)C(C)(C)C`: in assay [1], the parasite growth, % of control (lower = inhibition) was 97.4%. For the same compound, the growth, % of control in [2] is 82.4%. For the same compound, the cell viability, % of control (lower = more cytotoxic) in [3] is 3.53%. For the same compound, the viability (% of control) in assay [4] worked out at 2.56%. Further, the Potency entry in assay [5], in [6], in [10], in assay [17], in assay [11] and in assay [12] was “inactive” each time. Further, the Potency in [7] is 0.372 µM (active); in [8], 0.833 µM (active); in assay [9], 0.209 µM (active).
For `CCCCc1oc2ccc(NS(C)(=O)=O)cc2c1C(=O)c1ccc(OCCCN(CCCC)CCCC)cc1`, the parasite growth, % of control (lower = inhibition) in assay [1] was 18.2%. The growth, % of control in assay [2] was found to be 7.93%. For the same compound, the cell viability, % of control (lower = more cytotoxic) in assay [3] came out at 5.11%. In addition, the viability (% of control) in [4] is 4.81%. Further, the Potency entry in assay [5] and in [6] was “inactive” each time. Besides, the Potency in [7] is 23.5 µM (active); in [8] it was 20.9 µM (active); in assay [9], 16.6 µM (active); in assay [10] it was 20.9 µM (active); in assay [12], 26.4 µM (active) and 16.4 µM (active).
For the compound `CN(Cc1cc(Br)cc(Br)c1N)C1CCCCC1`, the parasite growth, % of control (lower = inhibition) in assay [1] is 25.7%. In addition, the growth, % of control in assay [2] was found to be 62.3%. Also, the cell viability, % of control (lower = more cytotoxic) in assay [3] was 226%. The viability (% of control) in [4] came out at 107%. Also, the Potency entry in assay [5], in assay [6], in assay [7], in assay [8], in [9] and in [10] was “inactive” in each case. The Potency entry in assay [11] and in assay [12] was “inactive” throughout.
Take `CC[C@H](NC(C)C)[C@H](O)c1ccc(O)c2[nH]c(=O)ccc12`: the parasite growth, % of control (lower = inhibition) in assay [1] is 92.5%. For the same compound, in [2], the growth, % of control is 96.3%. In assay [3], the cell viability, % of control (lower = more cytotoxic) turned out to be 160%. Besides, the viability (% of control) in assay [4] was 121%. Moreover, the Potency result in assay [5], in assay [6], in assay [7], in assay [8], in [9] and in assay [10] was “inactive” throughout. Moreover, the Potency result in assay [17], in [11] and in assay [12] was “inactive” in each case.
